# From PubChem BioAssay (Tox21)
# Where “and” joins values, the source holds several entries; their conditions need not be identical. Equal entries are not always repeated. Inconclusive results are not listed. Calls of active or inactive are those of the source. Calls come from the whole dose curve; as a rule, active = well fitted curve in the direction sought with a large enough effect in the repeat runs; inconclusive = weak or mixed curves; inactive = no such curve, though single readings can be large; an effect the other way counts as inactive or inconclusive.
# Experiment: qHTS assay to identify small molecule antagonists of the androgen receptor (AR) signaling pathway using the MDA cell line - cell viability counter screen (AID 743041; note: nearly all actives have a fitted effect of over 45% in size)
# Settings: MDA-kb2 viability, CellTiter-Fluor, 16 h, cells co-treated with R1881 androgen agonist; series mostly up to 70.3 µM; viability change, negative = cytotoxic: at the top concentration
# Summary of the method: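 Viability read by CellTiter-Fluor fluorescence in the same wells as the antagonist screen, added after 15.5 h of a 16 h, 37C exposure. Human breast carcinoma MDA-kb2 AR-luc cells, compounds co-dosed with agonist R1881.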
# % is set by controls: 0 for no effect and ±100 for the full control effect; potency is the fitted concentration of half-maximal effect.
Compound,"viability change, negative = cytotoxic",Potency
N#CC(C#N)=C(C#N)C#N,-14.4% [at 95 µM] (inactive),–
O=C1NC(=O)C(=O)C(=O)N1,8.33% [at 95 µM] (inactive),–
CON(C)C(=O)Nc1ccc(Cl)cc1,2.85% (inactive),–
CCCCOC(=O)CCC(=O)OCCCC,0.0941% (inactive),–
C1CCNCC1,-4.56% [at 95 µM] (inactive),–
O=C1c2ccccc2C(=O)N1SC(Cl)(Cl)Cl,–,21.7 µM (active)
C[Si](Cn1cncn1)(c1ccc(F)cc1)c1ccc(F)cc1,–,inactive
FC(Cl)(Cl)C(F)(Cl)Cl,2.01% [at 95 µM] (inactive),–
CCCCC(CC)COC(=O)c1c(Br)c(Br)c(Br)c(Br)c1C(=O)OCC(CC)CCCC (stereo unspecified),-1.99% (inactive),–
COc1ccccc1N1CCNCC1,-4.72% (inactive),–
O=C(Cc1ccccc1)c1ccccc1,-1.6% (inactive),–
CCCBr,-1.75% (inactive),–
CCc1ccccc1N,-3.21% (inactive),–
COc1cc(CC(C)N)c(OC)cc1Br (stereo unspecified),-7.47% [at 95 µM] (inactive),–
C[N+]1(CCC(C(N)=O)(c2ccccc2)c2ccccc2)CCCCC1,-4.51% (inactive),–
CCCCC1C(=O)NC(=O)N(C2CCCCC2)C1=O (stereo unspecified),-1.14% (inactive),–
O=C([O-])c1ccccn1.O=C([O-])c1ccccn1.O=C([O-])c1ccccn1.[Cr+3],-5.07% (inactive),–
C[C@H]1O[C@H](OC2[C@@H](O)[C@@H](O)C(O)[C@H](O)[C@H]2O)[C@@H](N)C[C@@H]1N=C(N)C(=O)O (stereo partly specified),0.204% (inactive),–
CC(C)(c1ccccc1)c1cc(-n2nc3ccccc3n2)c(O)c(C(C)(C)c2ccccc2)c1,3.48% (inactive),–

Compound,"viability change, negative = cytotoxic",Potency
CCCC[P+](CC)(CCCC)CCCC (tested in a mixture with another compound),-10.7% [at 95 µM] (inactive),–
NNCCO,4.03% (inactive),–
CCC[N+](CCC)(CCC)CCC,3.08% (inactive),–
CC(O)CN1CCN(CC(=O)[O-])CCN(CC(=O)[O-])CCN(CC(=O)[O-])CC1.[Gd+3] (stereo unspecified),–,inactive
c1ccc2sc(SNC3CCCCC3)nc2c1,–,inactive
CC(C)(C)c1ccc(CCOc2ncnc3ccccc23)cc1,-1.77% (inactive),–
O=[N+]([O-])O[C@H]1CO[C@H]2[C@@H]1OC[C@H]2O[N+](=O)[O-],5.65% (inactive),–
CC(C)CCON=O,–,inactive
CC(C)(C)NCC(O)c1ccccc1Cl (stereo unspecified),2.73% (inactive),–
CCC(C)Cl (stereo unspecified),-4.3% (inactive),–
CCCCCl,–,inactive
O=C(O)C(Cl)(Cl)Br,-1.28% [at 95 µM] (inactive),–
COC(=O)Cc1ccccc1,5.88% (inactive),–
OC[P+](CO)(CO)CO,–,inactive
O=C(O)c1cc(Cl)ccc1Cl,4.59% (inactive),–
CC(C)(C)OOC(C)(C)CCC(C)(C)OOC(C)(C)C,-1.06% (inactive),–
CCCCC#N,4.25% (inactive),–
C[N+](C)(C)CCOC(=O)C(O)(c1ccccc1)c1ccccc1,11.4% (inactive),–
CN(C)c1ccc(N=O)cc1,–,54.6 µM (active) and 27.3 µM (active)

# Experiment: qHTS assay to identify small molecule antagonists of the thyroid receptor (TR) signaling pathway - cell viability counter screen (AID 743064); note: nearly all actives have a fitted effect of over 50% in size
# Settings: GH3.TRE-Luc viability, CellTiter-Fluor, 24 h; series mostly up to 70.3 µM; activity change, negative = cytotoxic: at the top concentration
# Summary of the method: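 GH3.TRE-Luc rat pituitary cells dosed after 4 hr plating, co-stimulated with T3 at 1 nM final, incubated 23.5 h at 37 C. Viability measured in the same wells by CellTiter-Fluor fluorescence after 30 min further at 37 C.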
Compound,"activity change, negative = cytotoxic",Potency
N#CC(C#N)=C(C#N)C#N,2.65% [at 95 µM] (inactive),–
O=C1NC(=O)C(=O)C(=O)N1,-14.7% [at 95 µM] (inactive),–
CON(C)C(=O)Nc1ccc(Cl)cc1,-5.77% (inactive),–
CCCCOC(=O)CCC(=O)OCCCC,-6.03% (inactive),–
C1CCNCC1,9.59% [at 95 µM] (inactive),–
O=C1c2ccccc2C(=O)N1SC(Cl)(Cl)Cl,–,4.27 µM (active) and 2.17 µM (active)
C[Si](Cn1cncn1)(c1ccc(F)cc1)c1ccc(F)cc1,–,63.1 µM (active)
FC(Cl)(Cl)C(F)(Cl)Cl,9.23% [at 95 µM] (inactive),–
CCCCC(CC)COC(=O)c1c(Br)c(Br)c(Br)c(Br)c1C(=O)OCC(CC)CCCC (stereo unspecified),-4.86% (inactive),–
COc1ccccc1N1CCNCC1,7.31% (inactive),–
O=C(Cc1ccccc1)c1ccccc1,9.26% (inactive),–
CCCBr,-1.02% (inactive),–
CCc1ccccc1N,7.62% (inactive),–
COc1cc(CC(C)N)c(OC)cc1Br (stereo unspecified),–,35.5 µM (active) and 23.7 µM (active)
C[N+]1(CCC(C(N)=O)(c2ccccc2)c2ccccc2)CCCCC1,-13.7% (inactive),–
CCCCC1C(=O)NC(=O)N(C2CCCCC2)C1=O (stereo unspecified),11.4% (inactive),–
O=C([O-])c1ccccn1.O=C([O-])c1ccccn1.O=C([O-])c1ccccn1.[Cr+3],0.985% (inactive),–
C[C@H]1O[C@H](OC2[C@@H](O)[C@@H](O)C(O)[C@H](O)[C@H]2O)[C@@H](N)C[C@@H]1N=C(N)C(=O)O (stereo partly specified),-2.08% (inactive),–
CC(C)(c1ccccc1)c1cc(-n2nc3ccccc3n2)c(O)c(C(C)(C)c2ccccc2)c1,6.97% (inactive),–

Compound,"activity change, negative = cytotoxic",Potency
CCCC[P+](CC)(CCCC)CCCC (tested in a mixture with another compound),2.87% [at 95 µM] (inactive),–
NNCCO,-3.42% (inactive),–
CCC[N+](CCC)(CCC)CCC,3.74% (inactive),–
CC(O)CN1CCN(CC(=O)[O-])CCN(CC(=O)[O-])CCN(CC(=O)[O-])CC1.[Gd+3] (stereo unspecified),15.5% (inactive),–
c1ccc2sc(SNC3CCCCC3)nc2c1,–,inactive
CC(C)(C)c1ccc(CCOc2ncnc3ccccc23)cc1,0.0979% (inactive),–
O=[N+]([O-])O[C@H]1CO[C@H]2[C@@H]1OC[C@H]2O[N+](=O)[O-],18.4% (inactive),–
CC(C)CCON=O,–,inactive
CC(C)(C)NCC(O)c1ccccc1Cl (stereo unspecified),-0.29% (inactive),–
CCC(C)Cl (stereo unspecified),-1.89% (inactive),–
CCCCCl,–,inactive
O=C(O)C(Cl)(Cl)Br,2.63% [at 95 µM] (inactive),–
COC(=O)Cc1ccccc1,20.8% (inactive),–
OC[P+](CO)(CO)CO,–,inactive
O=C(O)c1cc(Cl)ccc1Cl,-2.91% (inactive),–
CC(C)(C)OOC(C)(C)CCC(C)(C)OOC(C)(C)C,20.7% (inactive),–
CCCCC#N,9.82% (inactive),–
C[N+](C)(C)CCOC(=O)C(O)(c1ccccc1)c1ccccc1,8.89% (inactive),–
CN(C)c1ccc(N=O)cc1,–,3.87 µM (active) and 9.69 µM (active)
